The structures appear in SMILES notation. Active and inactive are the calls of the source. Cut-off read from the data, not from the text of the source, unless noted: active = inhibition above about 25%; inactive = the rest.

The first assay in a line: repression of VP16-driven luciferase reporter – cell-based, luminescence, high throughput, counter-screen for SRC1 inhibitor project (AID 588824). The note with it: cell-based VP16 transactivation luciferase luminescence; at 3.6 µM; active compounds read high. A general note: In a reporter assay the amount or activity of a reporter protein is the signal.
What is called inhibition is the drop in the measured response relative to a control, in per cent. For the molecule `Cc1cc(C(=O)COC(=O)c2ccccc2Br)c(C)n1CC1CCCO1` (stereo not given), the inhibition is 51.9% (active).
As to `CC1CCc2nc(N)c(C#N)c(-c3cccnc3)c2C1` (stereo not given), the inhibition was 58.6% (active).
With `O=C(CCl)N(c1ccccc1)C1CCS(=O)(=O)C1` (stereo not given), the inhibition was 14% (inactive).
With `CC(=O)OC[C@]12CC[C@H]3[C@@](C)(CC[C@H]4C(C)(C)CCC[C@]34C)[C@@H]1CC(C1=CC(=O)OC1O)O2` (stereo not given in full), the inhibition was 90.8% (active).
Same read-out and setting: with `CC1CCCN(c2ncnc3c2cnn3-c2ccc(Cl)cc2)C1` (stereo not given) the figure was 71.4% (active); with `Cc1ccc(/C=C2\SC(=S)N(CCCC(=O)Nc3ccccn3)C2=O)cc1`, 28.9% (active).
As to `COc1ccc(-n2ncc3c(N(C)C4CCCCC4)ncnc32)cc1`, the inhibition was 40.1% (active).
In the case of `c1csc(CNc2ccc3c(c2)OCCO3)c1`, the inhibition was -34.9% (inactive).
For the molecule `Cc1cc(C(=O)COC(=O)c2ccccc2O)c(C)n1Cc1cccs1`, the inhibition was 74.4% (active).
Consider `COc1ccccc1-c1nnc(Sc2nc([N+](=O)[O-])nn2C)o1`, for which the inhibition was 36.4% (active).
On the same count and under the same terms, with `Nc1ccc(-c2cc3ccccc3oc2=O)cc1` the figure was 18.9% (inactive); with `OCC1OC(n2ccc3c2ncn2ncnc32)C(O)C1O` (stereo not given), 38.2% (active); with `COc1ccc2cc3c(N)nn(C(=O)c4ccccc4[N+](=O)[O-])c3nc2c1`, 61.3% (active).
As to `O=C(CC1CS(=O)(=O)CC1CC(=O)Nc1ccc2c(c1)OCCO2)Nc1ccc2c(c1)OCCO2` (stereo not given), the inhibition was -21.8% (inactive).
Take `CC1CCC(C(C)C)C(OC(=O)Cn2c(-c3ccc(F)cc3)[n+](C)c3ccccc32)C1` (stereo not given): the inhibition is 38.6% (active).
Same read-out and setting: in the case of `CC(C)Nc1ncnc2ccc(Br)cc12` it was 58.9% (active); in that of `Nc1cc2ccncc2c2ccccc12`, 47.8% (active); in that of `Cc1ccc2oc(/N=C(\N)NC(=O)C(C)(C)C)nc2c1`, 61.1% (active).
Turning to `COC1=CC(=O)c2c(ccc3ncnc(N)c23)C1=O`, the inhibition is 64.3% (active).
As for `CC(C)(C)C(=O)/C(=C/c1ccncc1)n1cncn1`, the inhibition is 48% (active).
As to `O=c1c2ccccc2oc2cc(C#CC3(O)CCCCC3)ccc12`, the inhibition is -14.8% (inactive).
On to `Cc1cc(C(=O)CN2C(=O)c3ccccc3S2(=O)=O)c(C)n1CC1CCCO1` (stereo not given), for which the inhibition was 60% (active).
For the molecule `CC(C)(C)OC(=O)NCCCCCc1cn([C@@H](CO)C(=O)NCCCCCCCCCCC(=O)N2CCN(C(=O)OC(C)(C)C)CC2)nn1`, the inhibition was 71.4% (active).
Same read-out and setting: with `Clc1ccc(-n2ncc3c(N4CCCCCC4)ncnc32)cc1` the figure was 54.3% (active); with `CC(=O)NC(c1ccc(C(C)C)cc1)c1ccc2cccnc2c1O` (stereo not given), 60.9% (active); with `Cc1ccc(C(=O)N/N=C/c2c(O)ccc3ccccc23)cn1`, 75.4% (active).
For `CCOc1cc(CNc2ccc3c(c2)OCCO3)cc(Br)c1OC`, the inhibition was -7.96% (inactive).
Take `COc1cccc(-c2nnc3n2N=C(C(C)(C)C)CS3)c1`: the inhibition is 71.4% (active).
For `Cc1ccc(C(=O)N/N=C/c2ccc([N+](=O)[O-])s2)cc1`, the inhibition was 44.4% (active).
Take `C=C1C(=O)C2=CC1CCC(=O)C1(C)CCC(OC(C)=O)C(C)(C)C1CC2O` (stereo not given): the inhibition is 51.3% (active).
As to `COc1cccc(N2CCN(c3ncnc4c3cnn4-c3ccc(C)cc3C)CC2)c1`, the inhibition is 86.2% (active).
Regarding `COc1cc(NC(=O)COc2cc(O)c3c(c2)OC(C)(C)CC3=O)cc(OC)c1OC`, the inhibition was 41.3% (active).
On to `Cc1ccc(Nc2nc(N)nc(CCl)n2)c(C)c1`, for which the inhibition is 28.1% (active).
For `CC(C)(C)NCC(=Cc1ccccc1)C(=O)c1ccccc1`, the inhibition was 87.5% (active).
The same measure, in the same setting: in the case of `CCCNC1=C(N(C(C)=O)c2cccc(F)c2)C(=O)c2ccccc2C1=O` it was 67.2% (active).
In the case of `CCOC(=O)c1ccc(NC(=O)c2ccc(C)c(S(=O)(=O)N3CCOCC3)c2)cc1`, the inhibition was 54.1% (active).
Regarding `NC(=S)NN=Cc1nccc2c(C(F)(F)C(F)(F)C(F)(F)F)cccc12`, the inhibition is 88.5% (active).
On to `COC1=CC(=O)c2nc(Cl)ccc2C1=O`, for which the inhibition is 60.7% (active).
Turning to `COc1cccc2c1C(=O)c1c(O)c3c(c(O)c1C2=O)CC(O)(C(C)=O)CC3OC1CC(N(C)C)C(O)C(C)O1` (stereo not given), the inhibition is 95.3% (active).
Still for that read-out and setting: in the case of `C[C@@H](C(=O)Nc1ccc2c(c1)OCCO2)n1c(=O)[nH]c2ccccc2c1=O` it was -17.6% (inactive).

A short description of the next assay: StAR promoter reporter inhibitors, counter-screen for LRH-1 inverse agonist project, cell-based, luminescence, high throughput (AID 651611; in the data active = inhibition above about 28%). The note with it: StAR promoter luciferase reporter counterscreen, at 3.6 µM, active compounds read high. On the technique in general: Counterscreens check selectivity or assay interference.
With `Cc1cc(C(=O)COC(=O)c2ccccc2Br)c(C)n1CC1CCCO1` (stereo not given), the inhibition was 57.3% (active).
For the molecule `CC1CCc2nc(N)c(C#N)c(-c3cccnc3)c2C1` (stereo not given), the inhibition was 42.3% (active).
Regarding `O=C(CCl)N(c1ccccc1)C1CCS(=O)(=O)C1` (stereo not given), the inhibition was 50.6% (active).
Take `CC(=O)OC[C@]12CC[C@H]3[C@@](C)(CC[C@H]4C(C)(C)CCC[C@]34C)[C@@H]1CC(C1=CC(=O)OC1O)O2` (stereo not given in full): the inhibition is 92.7% (active).
As for `CC1CCCN(c2ncnc3c2cnn3-c2ccc(Cl)cc2)C1` (stereo not given), the inhibition was 80.3% (active).
Regarding `Cc1ccc(/C=C2\SC(=S)N(CCCC(=O)Nc3ccccn3)C2=O)cc1`, the inhibition was 57.5% (active).
For the molecule `COc1ccc(-n2ncc3c(N(C)C4CCCCC4)ncnc32)cc1`, the inhibition is 30% (active).
Take `c1csc(CNc2ccc3c(c2)OCCO3)c1`: the inhibition is -19.7% (inactive).
Consider `Cc1cc(C(=O)COC(=O)c2ccccc2O)c(C)n1Cc1cccs1`, for which the inhibition was 85% (active).
In the case of `COc1ccccc1-c1nnc(Sc2nc([N+](=O)[O-])nn2C)o1`, the inhibition is 59.9% (active).
For the molecule `Nc1ccc(-c2cc3ccccc3oc2=O)cc1`, the inhibition is 52.2% (active).
With `OCC1OC(n2ccc3c2ncn2ncnc32)C(O)C1O` (stereo not given), the inhibition is 52.8% (active).
Turning to `COc1ccc2cc3c(N)nn(C(=O)c4ccccc4[N+](=O)[O-])c3nc2c1`, the inhibition is 44.6% (active).
Still for that read-out and setting: in the case of `O=C(CC1CS(=O)(=O)CC1CC(=O)Nc1ccc2c(c1)OCCO2)Nc1ccc2c(c1)OCCO2` (stereo not given) it was -26.2% (inactive); in that of `CC1CCC(C(C)C)C(OC(=O)Cn2c(-c3ccc(F)cc3)[n+](C)c3ccccc32)C1` (stereo not given), 23.7% (inactive); in that of `CC(C)Nc1ncnc2ccc(Br)cc12`, 17.8% (inactive).
`Nc1cc2ccncc2c2ccccc12`: the inhibition was 8.54% (inactive).
Same read-out and setting: with `Cc1ccc2oc(/N=C(\N)NC(=O)C(C)(C)C)nc2c1` the figure was 80.4% (active); with `COC1=CC(=O)c2c(ccc3ncnc(N)c23)C1=O`, 62.4% (active); with `CC(C)(C)C(=O)/C(=C/c1ccncc1)n1cncn1`, 35.2% (active).
`O=c1c2ccccc2oc2cc(C#CC3(O)CCCCC3)ccc12`: the inhibition is -28.9% (inactive).
With `Cc1cc(C(=O)CN2C(=O)c3ccccc3S2(=O)=O)c(C)n1CC1CCCO1` (stereo not given), the inhibition is 78.1% (active).
`CC(C)(C)OC(=O)NCCCCCc1cn([C@@H](CO)C(=O)NCCCCCCCCCCC(=O)N2CCN(C(=O)OC(C)(C)C)CC2)nn1`: the inhibition was 59.5% (active).
In the case of `Clc1ccc(-n2ncc3c(N4CCCCCC4)ncnc32)cc1`, the inhibition was 71% (active).
The same measure, in the same setting: with `CC(=O)NC(c1ccc(C(C)C)cc1)c1ccc2cccnc2c1O` (stereo not given) the figure was 89.1% (active); with `Cc1ccc(C(=O)N/N=C/c2c(O)ccc3ccccc23)cn1`, 84.8% (active); with `CCOc1cc(CNc2ccc3c(c2)OCCO3)cc(Br)c1OC`, 39.5% (active).
Take `COc1cccc(-c2nnc3n2N=C(C(C)(C)C)CS3)c1`: the inhibition is 56.7% (active).
Still for that read-out and setting: with `Cc1ccc(C(=O)N/N=C/c2ccc([N+](=O)[O-])s2)cc1` the figure was 70.3% (active); with `C=C1C(=O)C2=CC1CCC(=O)C1(C)CCC(OC(C)=O)C(C)(C)C1CC2O` (stereo not given), 30.3% (active); with `COc1cccc(N2CCN(c3ncnc4c3cnn4-c3ccc(C)cc3C)CC2)c1`, 83.2% (active).
With `COc1cc(NC(=O)COc2cc(O)c3c(c2)OC(C)(C)CC3=O)cc(OC)c1OC`, the inhibition is 50.4% (active).
Still for that read-out and setting: with `Cc1ccc(Nc2nc(N)nc(CCl)n2)c(C)c1` the figure was 20% (inactive); with `CC(C)(C)NCC(=Cc1ccccc1)C(=O)c1ccccc1`, 44.6% (active); with `CCCNC1=C(N(C(C)=O)c2cccc(F)c2)C(=O)c2ccccc2C1=O`, 68.9% (active).
The same measure, in the same setting: in the case of `CCOC(=O)c1ccc(NC(=O)c2ccc(C)c(S(=O)(=O)N3CCOCC3)c2)cc1` it was 65.1% (active).
On the same count and under the same terms, in the case of `NC(=S)NN=Cc1nccc2c(C(F)(F)C(F)(F)C(F)(F)F)cccc12` it was 92.3% (active).
As for `COC1=CC(=O)c2nc(Cl)ccc2C1=O`, the inhibition was 56.2% (active).
For `COc1cccc2c1C(=O)c1c(O)c3c(c(O)c1C2=O)CC(O)(C(C)=O)CC3OC1CC(N(C)C)C(O)C(C)O1` (stereo not given), the inhibition is 80% (active).
`C[C@@H](C(=O)Nc1ccc2c(c1)OCCO2)n1c(=O)[nH]c2ccccc2c1=O`: the inhibition is -11.4% (inactive).

The record behind these values is PubChem BioAssay.
